“And” between values parts separate entries of the source, which are not always exact repeats. Identical values can stand only once. Inconclusive results are not listed. The source made the active and inactive calls. Unless noted, calls follow the shape of the dose curve; as a rule, active = well fitted curve in the direction sought with a large enough effect; inconclusive = small, poorly fitted or top-dose-only effect, or another doubt; inactive = no such curve, though single readings can be large; an effect the other way counts as inactive or inconclusive.

Assay [1] in a line: Validation of Assay for Modulators of Lamin A Splicing (AID 1459; active = well fitted curve in the direction sought with a large enough effect in the signal ratio; the % refers to the signal ratio;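 also: cells exposed to compound for two days before reading; 0% is about no effect; ratio rise marks activators and ratio drop marks inhibitors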). The method, boiled down: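 Splicing correction is reported by an EGFP-containing lamin A minigene in stably transfected S3 HeLa cells, while DsRed2 controls for viability and nonspecific signal. Cells are exposed to compounds for 48 hrs before the GFP over RFP ratio is taken.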
The nature of assay [2]: qHTS Assay for Lipid Storage Modulators (AID 1519; calls by dose curve; as to activity change, negative = inhibition: % is scaled to controls: 0 for no effect and ±100 for the full control effect). As to conditions: Drosophila S3 cells, BODIPY lipid droplet/cell ratio, laser cytometry, cells loaded with oleic acid; for activity change, negative = inhibition: at 57.5 µM (top of the series). Put shortly: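 Cells seeded at 5,000 per well were treated with compounds over a concentration series and loaded with oleic acid (400 uM, as added). Lipid droplet fluorescence (488 nm excitation, 500-530 nm channel) was read by laser-scanning cytometry and normalized to 20 uM Triacsin C.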
For orientation: Quantitative high-throughput screening tests each substance at several concentrations.

The target of assay [3] is DNA repair nuclease/redox regulator APEX1 (Homo sapiens) (UniProt P27695). As to the kind of experiment: qHTS Validation Assay for Inhibitors of the Human Apurinic/apyrimidinic Endonuclease 1 (APE1) (AID 1705; also: potency is read from the fitted curve at half-maximal effect;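 as to activity change, negative = inhibition: TAMRA fluorescence gain over two minutes as APE1 cuts a quenched THF abasic duplex; % is scaled to controls: 0 for no effect and ±100 for the full control effect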). Put shortly: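 Endonuclease activity of human APE1 is followed as dequenching when the enzyme incises a tetrahydrofuran abasic site in a short duplex labelled 5'-TAMRA/3'-BHQ-2 (50 nM final), after 15 min enzyme–compound preincubation at room temperature.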
Chain of DNA repair nuclease/redox regulator APEX1 (Homo sapiens) (P27695 whole entry, looked up): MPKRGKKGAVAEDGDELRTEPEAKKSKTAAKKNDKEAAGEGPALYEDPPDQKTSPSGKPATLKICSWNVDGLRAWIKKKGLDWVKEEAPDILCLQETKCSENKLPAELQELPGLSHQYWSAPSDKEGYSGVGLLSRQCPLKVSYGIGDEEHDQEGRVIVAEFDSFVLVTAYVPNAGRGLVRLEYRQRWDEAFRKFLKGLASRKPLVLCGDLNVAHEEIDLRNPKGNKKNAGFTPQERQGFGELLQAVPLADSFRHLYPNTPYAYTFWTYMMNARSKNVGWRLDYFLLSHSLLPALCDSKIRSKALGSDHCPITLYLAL

The nature of assay [4]: Counterscreen for APE1 Inhibitors: Fluorescent Dye Displacement Validation Assay (AID 1707).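 Also: plate controls were ThO with dsDNA and no compound for no effect and ThO without dsDNA for full effect.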 Put shortly: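 Loss of Thiazole Orange fluorescence marks promiscuous DNA binders. The dye (250 nM) is mixed with 50 nM abasic-site dsDNA in pH7.5 Tris buffer containing MgCl2, then compounds are added and emission is read once.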
(In general: A counterscreen serves to expose hits that act by an unwanted route or on another target.)

In assay [5] the target is Endonuclease 4 (Escherichia coli (strain K12)) (UniProt P0A6C1). Put plainly: Counterscreen for APE1 Inhibitors: qHTS Validation Assay for Inhibitors of Endonuclease IV (AID 1708). Also: % is scaled to controls: 0 for no effect and ±100 for the full control effect. The method, boiled down:
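Incision of a double-stranded 50 nM TAMRA/BHQ-2 abasic substrate was followed kinetically (525/598 nm, reads every 60 s) after 15 min enzyme–compound preincubation with 2 nM EndoIV in pH 7.5 Tris buffer with MgCl2, DTT and Tween-20; concentration-response format.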

Assay [6] can be described thus: qHTS for differential inhibitors of proliferation of Plasmodium falciparum line 7G8 (AID 1815).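 Also: parasite growth measured after three days of incubation.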 Also: potency is read from the fitted curve at half-maximal effect.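 As to activity change, negative = inhibition: plate controls were vehicle wells for no effect and reference inhibitor wells for full effect.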
Assay [7] is described as follows: qHTS for differential inhibitors of proliferation of Plasmodium falciparum line GB4 (AID 1816).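 Also: parasite growth measured after 72 h incubation.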 Also: potency is read from the fitted curve at half-maximal effect.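 As to activity change, negative = inhibition: 0% = vehicle DMSO and -100% = reference inhibitor.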 As to conditions: Potency: Plasmodium falciparum GB4 proliferation inhibition.
A short description of assay [8]: qHTS for differential inhibitors of proliferation of Plasmodium falciparum line D10 (AID 1877).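 Also: parasites grown with compound for 72 h before DNA staining.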 Also: potency is read from the fitted curve at half-maximal effect.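 As to activity change, negative = inhibition: plate controls were vehicle wells for no effect and reference inhibitor wells for full effect.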
Assay [9] can be described thus: qHTS for differential inhibitors of proliferation of Plasmodium falciparum line 3D7 (AID 1876). Also: potency is read from the fitted curve at half-maximal effect.
Assay [10] deals with alpha-glucosidase (Oryza sativa, rice) (UniProt Q653V4). Put plainly: Counterscreen for Glucocerebrosidase Inhibitors: qHTS Assay for Rice alpha-Glucosidase at pH 5.0 (AID 997).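 Also: 0% = full activity with enzyme and -100% = basal without enzyme.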 The method, boiled down: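 Endpoint fluorogenic assay at pH 5.0: compounds (0.7 nM to 77 uM) titrated against 4 nM rice enzyme and 400 uM 4-MU-alpha-glucoside for 20 min at room temperature; NaOH/glycine stop, read ex 365/em 440 nm, Hill-fitted AC50.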

[11] abbreviates: measured here: cell count channel max response.
[12] abbreviates: measured here: lipid channel max response.

For the molecule `Oc1ccc(C2CNCc3sccc32)cc1O` (centres undefined), the outcome in assay [1] was inactive. Moreover, the activity change, negative = inhibition in assay [2] was -2.2% (inactive). The results for the max response in [2] (setting [11]) and in assay [2] (setting [12]) were 25.9% and 25.8%, respectively. The Potency entry in assay [3], in assay [4] and in assay [5] was “inactive” each time. The results for the Potency in assay [6], in assay [7] and in [8] were 8.91 µM (active), 12.6 µM (active) and 11.2 µM (active), respectively.
Regarding `COc1cc2nc(N3CCN(C(=O)OCc4ccccc4)C(C(=O)NC(C)(C)C)C3)nc(N)c2cc1OC` (centres undefined), the molecule was classed as inactive in assay [1]. Also, the activity change, negative = inhibition in assay [2] is 1.16% (inactive). Also, the max response in assay [2] (setting [11]) is 38.8%; in assay [2] (setting [12]) it was 39.8%. Besides, the Potency entry in [3], in [4] and in assay [5] was “inactive” throughout. Besides, the Potency in assay [6] was 2.82 µM (active); in assay [7], 2.82 µM (active); in assay [9], 3.16 µM (active); in [8] it was 10 µM (active).
As to `CN(C)c1nc(N)c(C(=O)N=C(N)N)nc1Cl`, the result in assay [10] and in assay [1] was inactive. For the same molecule, in assay [2], the activity change, negative = inhibition is 1.32% (inactive). Moreover, the max response in assay [2] (setting [11]) is -30.3%; in assay [2] (setting [12]) it was -31.1%. Also, the Potency result in [3] and in assay [4] was “inactive” throughout. The Potency is 12.6 µM (active) in assay [7], 10 µM (active) in [9] and 11.2 µM (active) in assay [8].
`COc1cc2c(CCNC(C)=O)c[nH]c2cc1Cl`: the outcome in [10] and in [1] was inactive. Besides, the activity change, negative = inhibition in assay [2] was -11.4% (inactive). The max response was -19% in [2] (setting [11]) and -30.9% in [2] (setting [12]). Moreover, the Potency entry in assay [3], in assay [4], in assay [6], in assay [7], in assay [9] and in [8] was “inactive” in each case.
For `O=c1[nH]c2cc([N+](=O)[O-])c([N+](=O)[O-])cc2[nH]c1=O`, the result in assay [10] and in assay [1] was inactive. Further, the activity change, negative = inhibition in [2] is 3.97% (inactive). Besides, the max response was -1.11% in assay [2] (setting [11]) and 2.64% in assay [2] (setting [12]). Besides, the Potency result in assay [3], in assay [4], in [5], in [6], in [7] and in assay [9] was “inactive” throughout. Besides, the Potency entry in assay [8] was “inactive”.
For the molecule `NCCCCC(=O)O`, the molecule was classed as inactive in assay [10] and in [1]. Further, the activity change, negative = inhibition in [2] is 7.28% (inactive) and -0.299% (inactive). Moreover, the max response is -8.72% and -47.7% in assay [2] (setting [11]); 11.7% and -48.3% in assay [2] (setting [12]). The Potency result in [3], in assay [4], in assay [5], in assay [6], in [7] and in [9] was “inactive” throughout. The Potency result in [8] was “inactive”.
For `CN1CCC[C@H]1c1cccnc1`, in assay [1], the molecule was called inactive. In assay [2], the activity change, negative = inhibition is 2.76% (inactive) and 1.23% (inactive). Besides, the max response in assay [2] (setting [11]) is 8.37% and -8.82%; in assay [2] (setting [12]), 10.7% and -7.32%. Also, the Potency entry in assay [3], in assay [4], in assay [5], in assay [6], in [7] and in assay [9] was “inactive” each time. Besides, the Potency entry in assay [8] is “inactive”.
On to `C=C/C(C)=C/[C@@]1(C)SC(=O)C(C)=C1O`, for which the call in [1] was inactive. In assay [2], the activity change, negative = inhibition is 0.111% (inactive). The max response was found to be 30.8% in assay [2] (setting [11]) and 34% in [2] (setting [12]). For the same molecule, the Potency in [3] was 1 µM (active). Further, the Potency result in assay [4], in assay [7], in assay [9] and in assay [8] was “inactive” in each case.
Regarding `O=C(O)[C@@H]1C[C@@H](C(=O)O)N1`, the molecule was classed as inactive in assay [10] and in [1]. Moreover, in assay [2], the activity change, negative = inhibition was -10.7% (inactive) and 0.262% (inactive). The max response was -15.8% and -6.72% in assay [2] (setting [11]); -25% and -8.29% in assay [2] (setting [12]). Besides, the Potency result in assay [3], in assay [4], in [5], in assay [6], in assay [7] and in assay [9] was “inactive” in each case. Besides, the Potency result in [8] is “inactive”.
Regarding `NCCCCCCCCCCN`, the outcome in assay [10] and in [1] was inactive. Moreover, the activity change, negative = inhibition in assay [2] was -1.41% (inactive). Besides, the max response in [2] (setting [11]) came to 42.1%; in [2] (setting [12]), 42.6%. The Potency entry in assay [3], in assay [4], in assay [6], in assay [7], in assay [9] and in [8] was “inactive” throughout.
`NC(CCCP(=O)(O)O)C(=O)O` (centres undefined): in assay [1], the result was inactive. In [2], the activity change, negative = inhibition was 0.0706% (inactive). Besides, the max response in [2] (setting [11]) was -11.8%; in assay [2] (setting [12]), -9.55%. Further, the Potency result in [3], in assay [4], in assay [5], in assay [6], in assay [7] and in assay [9] was “inactive” each time. Moreover, the Potency entry in assay [8] was “inactive”.
In the case of `CN1C2CCC1CC(OC(=O)C(O)c1ccccc1)C2` (centres undefined), in [1], the result was inactive. The activity change, negative = inhibition in assay [2] is 9.19% (inactive). In addition, the max response in [2] (setting [11]) turned out to be 16.5%; in assay [2] (setting [12]), 28.9%. In addition, the Potency result in [3], in assay [4], in assay [5], in assay [6], in assay [7] and in assay [9] was “inactive” each time. In assay [8], the Potency entry is “inactive”.
Turning to `OC[C@H]1O[C@@H](n2cnc3c(NC4CCCCC4)ncnc32)[C@H](O)[C@@H]1O`, the result in [1] was inactive. For the same molecule, the activity change, negative = inhibition in assay [2] is 0.866% (inactive). For the same molecule, the results for the max response in assay [2] (setting [11]) and in [2] (setting [12]) were -23.3% and -24.5%, respectively. Further, the Potency result in [3], in [4], in assay [5], in [6], in assay [7] and in assay [9] was “inactive” throughout. Moreover, the Potency entry in [8] is “inactive”.
`CC1CN(S(=O)(=O)c2cccc3cnccc23)CCN1` (centres undefined): in assay [1], the call was inactive. In addition, the activity change, negative = inhibition in assay [2] is 1.97% (inactive). Also, the max response came out at 5.7% in [2] (setting [11]) and 7.5% in assay [2] (setting [12]). Moreover, the Potency result in [3], in assay [4], in assay [5], in [9] and in assay [8] was “inactive” throughout. Moreover, in assay [7], the Potency is 11.2 µM (active).
Turning to `Cc1ccccc1CNc1ncnc2c1ncn2C1OC(CO)C(O)C1O` (centres undefined), the molecule was called inactive in assay [1]. Besides, in assay [2], the activity change, negative = inhibition is 0.209% (inactive). The max response was -22.5% in assay [2] (setting [11]) and -21.9% in [2] (setting [12]). The Potency result in assay [3], in [4], in [6], in [7], in assay [9] and in assay [8] was “inactive” in each case.
As to `Cn1c(=O)c2[nH]c(-c3ccccc3)nc2n(C)c1=O`, the result in [10] and in assay [1] was inactive. Besides, in [2], the activity change, negative = inhibition was 1.32% (inactive). Besides, the results for the max response in assay [2] (setting [11]) and in assay [2] (setting [12]) were 63.6% and 55.6%, respectively. Further, the Potency result in assay [3], in [4], in assay [5], in assay [6], in assay [7] and in assay [9] was “inactive” each time. The Potency result in [8] is “inactive”.
With `N.N.O=C(O)C1(C(=O)O)CCC1.[Pt]`, the molecule was called inactive in assay [10] and in [1]. Besides, in assay [2], the activity change, negative = inhibition was 7.88% (inactive) and 0.357% (inactive). Moreover, the max response in assay [2] (setting [11]) was 15.2% and -33.4%; in assay [2] (setting [12]) it was 23.7% and -31.2%. Moreover, the Potency entry in [3], in assay [4] and in assay [5] was “inactive” throughout. In assay [9], the Potency was 12.6 µM (active).
As to `NCCSSCCN`, the molecule was classed as inactive in [10] and in [1]. In assay [2], the activity change, negative = inhibition is 3.98% (inactive). For the same molecule, the results for the max response in assay [2] (setting [11]) and in assay [2] (setting [12]) were 9.22% and 16.2%, respectively. For the same molecule, the Potency entry in assay [3], in assay [4], in [5], in assay [6], in assay [7] and in assay [8] was “inactive” throughout.

Values taken from PubChem BioAssay (NCATS).
